Inconclusive results are not listed. Values without a mark were called inactive. Calls come from the whole dose curve; as a rule, active = well fitted curve in the direction sought with a large enough effect; inconclusive = small, poorly fitted or top-dose-only effect, or another doubt; inactive = no such curve, though single readings can be large or run the other way.
Experiment: HPAF-II 18hr Apoptosis Induction qHTS against the NCATS CANVASS Library (AID 1347360); note: 0% is about no effect
Settings: HPAF-II caspase-3/7 luminescence; series mostly up to 46.1 µM; caspase activation: at the top concentration
Text: Natural products and their derivatives continue to be wellsprings of nascent therapeutic potential. However, many laboratories have limited resources for biological evaluation, leaving their previously isolated or synthesized compounds largely or completely untested. To address this issue, the Canvass library of natural products was assembled (https://tripod.nih.gov/canvass), in collaboration with academic and industry researchers, for quantitative high-throughput screening (qHTS) across a diverse set of cell-based and biochemical assays. The pure (>85% purity by liquid chromatography/mass spectrometry [LC/MS]) Canvass library of 346 natural products were submitted by 45 academic laboratories and companies around the world. We collected pure natural products to circumvent deconvolution and structure elucidation due to time and resource limitations. The library was formatted into 1536-well plates and evaluated in 50 qHTS (in an 11-pnt concentration series) bioassays with broad scope of disease-relevant mechanisms. The resulting data set from 50 different assays was then systematically analyzed to identify overall trends and specific natural products with interesting biological activities. Reported herein are the results of each individual qHTS and their corresponding assay protocol. The Caspase-Glo (R) (Promega) is a homogeneous, luminescent assay that measures caspase activity. The detection substrate contains tetrapeptide sequence DEVD in an "add-mix-measure" format. The reagent generates a luminescent signal produced by a thermostable luciferase. The luminescence is proportional to the amount of caspase activity in the assay reaction. National Center for Advancing Translational Sciences (NCATS), Rockville, MD National Institute of Health (NIH), Bethesda, Maryland
Cancer Cell Apoptosis Assay 1. In a 1536 well, white solid bottom tissue culture plates (Corning 7494), HPAF-II cancer cells in DMEM + 10% FBS + 1% P/S media were dispensed in each well at a final concentration of 500 cells / well (5uL volume) using the Multidrop Combi (Thermo Fisher Scientific) dispenser. 2. Compounds were pin transferred (~23nL volume) via Wako Pin-tool (Wako Automation, Richmond VA) equipped with a 1536 pin head. The assay plates were treated with compounds in a concentration series with a final concentration range of 0.17nM to 103uM. 3. Doxorubicin was used as a control in a 16pnt titration (1mM; 1:2 dilution; 16-points; n = 2; column 3, rows 1 - 32) and was pin transferred via Wako Pin-tool equipped with a 1536 pin head. The final concentration range of doxorubicin is 0.1nM - 4uM. 4. The assay plates were incubated for 18 hours at 37 degrees C/5% CO2/95% Rh. 5. 3uL Caspase-Glo 3/7 (R) (Promega) detection reagent was then added to the assay plates (columns 2 - 48, rows 1 - 32) and incubated at room temperature, covered from light, for 15 min. 6. Luminescence signal was acquired via the ViewLux plate reader (PerkinElmer) using a clear filter, 20 second exposure and 2x binning settings.

SMILES	caspase activation
CC[C@@H]1CN2CC[C@@]3(O)C(=Nc4cccc(OC)c43)[C@@H]2C[C@@H]1/C(=C\OC)C(=O)OC	-2.24%
NCCc1ccccc1	1.18%
COc1ccc2c3c([nH]c2c1)C(C)=NCC3	3.38%
CO[C@H](c1ccccc1)[C@H]1NC(=O)C(C)NC(=O)C(C[C@@H](C)CO)N(C)C(=O)[C@@H](C(O)c2cn(C(C)(C)C3CO3)c3ccccc23)NC(=O)C(C(C)C=C(C)C)NC(=O)C(CC(C)C)N(C)C(=O)C(C(C)C)NC1=O (stereo not given in full)	-1.73% [at 27.5 µM]
CO[C@@H](/C=C/CC/C=C/C(=O)O)[C@@H](O)[C@H](C)/C=C(\C)[C@@H](O)[C@H](C)C(=O)CCCC1CC(=O)NC(=O)C1	-1.09%
CO[C@@H](/C=C/CC/C=C/C(=O)O)[C@@H](O)[C@H](C)[C@@H](O)/C(C)=C/[C@H](C)C(=O)CCCC1CC(=O)NC(=O)C1	-2.58%
CC(=O)N[C@H]1CCN2CCC[C@H]12	0.326% [at 103 µM]
CC=C1CN(C=O)[C@H]2C[C@@H]1[C@@H](C(=O)OC)[C@@]13CCOC21Nc1ccccc13 (stereo not given in full)	3.04%
CCC(=O)CCCCC[C@@H]1NC(=O)[C@H]2CCCCN2C(=O)[C@H]([C@@H](C)CC)NC(=O)[C@H](Cc2cn(OC)c3ccccc23)NC1=O	10.9%
C/C=C1/CN2CC[C@]34C(=Nc5ccccc53)[C@@H]2C[C@@H]1[C@H]4C(=O)OC	-3.76% [at 91.4 µM]
CNCCc1ccc(O)cc1	5.38%
CCN1C[C@]2(C)CC[C@@H](O)[C@]34C1[C@H](C[C@H]23)C12CCC(CC14)[C@](O)(CO)[C@H]2O (stereo not given in full)	1.68%
CCC[C@H]1CC[C@H]2[C@H](C)CCC[C@H]2N1	-1.28%
CCCCC[C@@H]1OC(=O)[C@@H](C)N(C)C(=O)[C@H](CCCCC)OC(=O)C(C)N(C)C(=O)[C@H](CCCCC)OC(=O)[C@@H](C)N(C)C(=O)[C@H](CCCCC)OC(=O)C(C)N(C)C1=O (stereo not given in full)	3.11%
CC[N@@+]1([O-])C[C@]2(C)CC[C@@H](O)[C@@]34C5C[C@H]6CC[C@@]5(C(C[C@H]23)C41)[C@H](O)[C@@]6(O)CO (stereo not given in full)	5.35%
CN(C)Cc1c[nH]c2ccccc12	1.08%
O=C(c1ccccc1O)c1[nH]c(Cl)c(Cl)c1-n1c(C(=O)c2ccccc2O)cc(Cl)c1Cl	2.75%
CN1C(=O)[C@]23CC4C(C)(C)[C@@]5(C[C@@]41CN2CC[C@@]3(C)O)C(=O)Nc1c5ccc2c1OC=CC(C)(C)O2 (stereo not given in full)	7.34%
C=C1[C@@H](C)[C@H]2[C@H](Cc3ccccc3)NC(=O)[C@]23OC(=O)/C=C/[C@H](O)CCC[C@@H](C)C/C=C/[C@H]3[C@@H]1O	2.8%
COC(=O)C1=C2Nc3ccccc3[C@@]23CCN2CC(C(C)=O)C1C[C@H]23 (stereo not given in full)	2.29%
C[C@]12CC(O)C3[C@@H](CCC4C[C@@H](O)CC[C@@]43CO)[C@@]1(O)CCC2C1=CC(=O)OC1 (stereo not given in full)	-1.83%
COc1ccc2c(c1)[nH]c1c(C)nccc12	-0.788% [at 91.4 µM]
CC1=CC(=O)C2=C(C)C[C@H](O)[C@@H]3[C@H](OC(=O)[C@@H]3C)[C@@H]12	2.15%
CCN1C[C@]2(C)CC[C@H](O)[C@]34C1C(C[C@H]23)[C@@]12CC[C@H](CC14)[C@](O)(COC(=O)c1ccc(OC)c(OC)c1)[C@H]2O (stereo not given in full)	-0.763%
CCCC[C@@H]1CC[C@H]2CCCC(CCC)N12 (stereo not given in full)	1.45%
CNCCc1ccccc1	3.35%
CC1=CC2CC[C@@H]3[C@@H](C)C[C@H](C)[C@@H](C1)N23 (stereo not given in full)	2.84%
COc1ccc(C23Oc4cc(OC)cc(OC)c4[C@](O)([C@H](c4ccccc4)C2C(=O)NCCCCNC(=O)c2ccccc2)[C@@H]3O)cc1 (stereo not given in full)	2.51%
CNCCc1c[nH]c2ccccc12	1.16%
c1ccc2c3c([nH]c2c1)CNCC3	6.02%
